S1P4 antagonist: human S1P4 receptor antagonism; S1P4-expressing cells, antagonist mode, reporter read-out; actives 0.26% (n = 220,000); inhibition, % at 4.98 µM; AID 1510; O95977; in the data active = inhibition above about 29%;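 note: 0% = wells stimulated with agonist and 100% = vehicle wells without agonist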
EP2 modulator: modulators of human EP2 prostaglandin E2 receptor. actives 0.83% (n = 260,000). induction, % at 25 µM. AID 940. EP2-expressing cells, cAMP HTRF FRET, PGE2 co-stimulation;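 active = compounds whose cAMP rise, as percent of the full-agonist control response, exceeds 60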;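 note: rat C6 glioma line stably carrying human EP2 under a CMV promoter; the protocol text gives 20 µM as final concentration; 100% = response of wells given 1 µM PGE2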
S1P3 antag: blocks the human S1P3 receptor; Q99500; CHO S1P3 NFAT-BLA reporter, FRET fluorescence, antagonist mode; inhibition, % at 4.98 µM; actives 0.27% (n = 170,000); AID 485;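 active = inhibition above the plate cutoff, the mean inhibition of test wells on that plate plus 3 SD, cut at about 28% in these data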;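 note: cells challenged with S1P at its EC80 of 0.8 µM; blue over green emission ratio from cleaved BLA substrate after 4 h stimulation; 0% = S1P-stimulated wells and 100% = unstimulated DMSO-only wells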
Target sequence (Q99500 whole entry, looked up): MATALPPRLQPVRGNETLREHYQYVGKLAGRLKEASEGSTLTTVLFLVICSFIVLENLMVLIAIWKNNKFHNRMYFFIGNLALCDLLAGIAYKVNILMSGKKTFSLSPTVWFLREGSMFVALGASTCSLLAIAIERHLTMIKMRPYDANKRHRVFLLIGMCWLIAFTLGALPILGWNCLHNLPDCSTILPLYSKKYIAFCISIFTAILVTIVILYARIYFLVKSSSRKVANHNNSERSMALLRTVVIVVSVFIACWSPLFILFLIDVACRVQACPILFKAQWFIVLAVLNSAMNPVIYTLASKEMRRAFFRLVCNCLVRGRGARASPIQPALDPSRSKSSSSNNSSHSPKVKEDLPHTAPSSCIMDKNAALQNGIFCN
EP2 antag: inhibitors of human EP2 prostaglandin E2 receptor; P43116; C6 glioma cells expressing human EP2, cAMP TR-FRET; cells stimulated with saturating PGE2; inhibition, % at 25 µM; actives 0.52% (n = 260,000); AID 1422;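 active = percent inhibition above 40 after rounding to a whole number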;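 note: rat C6 glioma host cells with rolipram phosphodiesterase inhibitor present; the protocol text gives 20 µM as final concentration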
INS promoter inh: TRM-6 insulin promoter activity inhibition. actives 0.9% (n = 130,000). TRM-6 cells (human fetal islet line), insulin promoter-eGFP reporter, imaging; reporter expression induced with tamoxifen. inhibition, % at 2 µM;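 active = inhibition above the mean plus 3 SD, with well images judged a real hit on visual review, cut at about 60% in these data, passing the limit was not always enough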
S1P4 ag: agonists of human S1P4 receptor; activation, % at 4.98 µM; actives 0.35% (n = 220,000); S1P4-expressing cell line, agonist reporter assay; O95977; in the data active = activation above about 11%;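 note: 0% = DMSO vehicle and 100% = reference agonist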
* marks the source's active call; other numbers are inactive results; nt = no result given; ! = a repeat was not active. An excerpt weighted towards active compounds, which were near 2.4% of everything screened.

SMILES	S1P4 antagonist	EP2 modulator	S1P3 antag	EP2 antag	INS promoter inh	S1P4 ag
Cc1ccc(-c2oc3ncnc(N)c3c2-c2ccc(C)cc2)cc1	-2	61*	-22	5	39	0
Cc1ccc2[nH]c(-c3ccccc3)cc(=O)c2c1	25	-4	60*	13	-44	2
Oc1nc(Nc2ccccc2)sc1/C=C1\C=Nc2ccccc21	5	-64	3	72*	nt	1
CN(C)S(=O)(=O)c1ccc(-c2csc(N/N=C/c3ccco3)n2)cc1	-8	-51	16	47*	nt	0
CCn1c(COc2ccccc2C)nnc1SCC(=O)N1CCCCC1C (stereo unspecified)	nt	-85	nt	4	nt	nt
COc1ccc(CNC(=O)c2ccc(-n3cnnn3)cc2)c(OC)c1	nt	-51	nt	20	nt	nt
COc1ccc(-c2cc(C(F)(F)F)nc(SCCC(=O)N3CC(C)OC(C)C3)n2)cc1 (stereo unspecified)	nt	-62	nt	4	nt	nt
Cc1cc(C)c2[nH]c(=O)c(CN(C(=S)NCc3ccco3)C3CCCCC3)cc2c1	nt	-27	nt	12	nt	nt
O=C(O)CCN1CNC(=S)NC1	nt	7	nt	15	nt	nt
OC[C@@H]1O[C@H](N2CCN([C@@H]3O[C@H](CO)[C@@H](O)[C@H](O)[C@H]3O)CC2)[C@@H](O)[C@H](O)[C@H]1O	nt	15	nt	49*	nt	nt
COc1cc(CN(CCN(C)C)Cc2ccncc2)cc(OC)c1	nt	-20	nt	6	nt	nt
O=C(Nc1ccc(S(=O)(=O)N2CCc3ccccc3C2)cc1)c1ccccc1Cl	nt	-62	nt	8	nt	nt
CN(C)c1ccc(/C=C/c2ccc3c4ccccc4ccc3[n+]2-c2ccccc2)cc1	11	-50	55*	19	nt	-3
Cc1nn(-c2ccccc2)c(C)c1/C=N/Nc1nc2ccccc2[nH]1	-7	-19	26	24	84*	3
CCSCc1nc2ccccn2c1Br	-2	21	1	10	76*	2
Cc1ccc(S(=O)(=O)c2ccc(C)cc2)cc1	7	9	nt	13	19	0
CCCCc1ccc(Nc2nc(CCC)cc(=O)[nH]2)cc1	-5	61*	31	11	4	1
O=[N+]([O-])c1ccc2c(c1)oc1ccccc12	-1	6	nt	3	5	-1
CCC(=O)Nc1ccc(C(=O)CSc2nc3ccc(C)cc3[nH]2)cc1	-13	-13	4	4	22	3
Cc1cc(C)c2cc(C(c3nnnn3C3CCCCC3)N3CCCc4ccccc43)c(=O)[nH]c2c1 (stereo unspecified)	nt	71*	nt	8	nt	nt
CCN(CC)Cc1c(O)ccc2c([N+](=O)[O-])c(C)n(-c3ccc(OC)cc3)c12	-14	17	nt	11	78*	3
COc1ccc(N=Nc2nc(-c3ccccc3)c(-c3ccccc3)[nH]2)cc1	-13	4	6	12	-10	1
O=C(O)c1cccc2c1C(=O)c1ccccc1C2=O	5	11	-18	2	nt	1
Cc1onc(-c2ccncc2)c1C(=O)NCC(c1ccc2c(c1)OCO2)N(C)C (stereo unspecified)	nt	-13	nt	11	nt	nt
C=C(C)CSc1nc2c(c(=O)n(C)c(=O)n2C)n1Cc1ccccc1Cl	nt	74*	nt	9	nt	nt
SMILES	S1P4 antagonist	EP2 modulator	S1P3 antag	EP2 antag	INS promoter inh	S1P4 ag
CCSc1nc2ccccc2c(=O)n1Cc1ccc(F)cc1	-23	65*	2	7	nt	0
CC1=NN(C(=O)c2ccccc2O)C(O)(C(F)(F)F)C1 (stereo unspecified)	nt	22	nt	7	nt	nt
Cc1cc2c(cc3c(=O)n(CC(=O)N4CCN(Cc5ccccc5)CC4)nc(C)n32)s1	nt	14	nt	nt	nt	nt
Cc1[nH][nH]c(=O)c1C(c1cc2c(cc1Br)OCO2)c1c(C)[nH][nH]c1=O	0	31	-11	5	67*	0
COCCn1c(=NC(=O)C2COc3ccccc3O2)sc2cc(S(N)(=O)=O)ccc21 (stereo unspecified)	14	-51	-8	58*	-23	3
O=C(Cn1c(=O)oc2cc(S(=O)(=O)N3CCCCC3)ccc21)N1CCc2ccccc21	-10	-12	nt	nt	nt	-1
CC1CCN(CC(=O)Nc2ccccc2-c2ccccc2)CC1	-21	65*!	nt	5	-365	-2
CN(CC(=O)N1CCCCC1)S(=O)(=O)c1cccc2cccnc12	-2	10	-4	11	86*	-1
CC(=O)Nc1ccc2c(c1)/C(=C/c1ccc([N+](C)(C)C)cc1)c1ccccc1-2	nt	-24	nt	48*	nt	nt
O=C(NCc1ccco1)C(c1ccco1)N(Cc1cccs1)C(=O)Cn1nnc2ccccc21 (stereo unspecified)	15	28	nt	17	-35	-1
COc1cc(-c2nc3ccccc3s2)ccc1O	-6	-13	nt	31	-29	1
CS(=O)(=O)N1N=C(c2ccco2)CC1c1ccccc1Cl (stereo unspecified)	0	0	0	10	nt	1
O=C(Nc1ccccc1-c1ccccc1)c1cnccn1	-10	66*!	-29	14	nt	0
C=CCN1CCN(C(c2ccc(Cl)cc2)c2nnnn2CCc2ccc(OC)c(OC)c2)CC1 (stereo unspecified)	-7	26	104*	7	-57	2
COCCn1c(SCC(=O)Nc2cccc(OC)c2)nnc1-c1ccco1	nt	-29	nt	12	nt	nt
CCNC(=S)N(CCN(C)C)Cc1cc2cc(CC)ccc2[nH]c1=O	nt	63*	nt	9	nt	nt
CCN1CCCC1CN(Cc1ccccn1)Cc1c(C)nc2sccn12 (stereo unspecified)	nt	14	nt	4	nt	nt
N#Cc1c(-c2ccccc2)cc(-c2ccccc2)nc1SCC(=O)NCC(=O)O	1	-13	-4	11	nt	-1
CCCCC(CC)CN=C(N)NC(N)=NCCCCCCN=C(N)NC(N)=NCC(CC)CCCC (stereo unspecified)	nt	-15	nt	71*	nt	nt
CCS(=O)(=O)N1Cc2ccccc2CC1C(=O)NCC12CC3CC(CC(C3)C1)C2 (stereo unspecified)	-3	8	nt	2	-8	-5
CC(C)Cn1cnc2c(SCc3ccc(Cl)cc3Cl)nc(N)nc21	nt	-3	nt	52*	nt	nt
Cc1ccc(NC(=O)CCn2c(=O)[nH]c3ccsc3c2=O)cc1	-10	0	3	11	35	1
N#CSc1cnc(N)s1	nt	-120	nt	111*	nt	nt
CCOc1ccc(S(=O)(=O)n2cc(-c3ccccc3)c(N)n2)cc1	-8	-25	nt	7	38	0
C=CCc1cccc2cc(C(=O)Nc3ccc(CC(=O)O)cc3)c(=O)oc12	-1	36	-16	5	nt	0
SMILES	S1P4 antagonist	EP2 modulator	S1P3 antag	EP2 antag	INS promoter inh	S1P4 ag
CCC(C)Sc1nc2c(c(=O)n(C)c(=O)n2C)n1Cc1ccc(Cl)cc1 (stereo unspecified)	nt	70*	nt	7	nt	nt
O=C(Nc1ccc([N+](=O)[O-])cn1)C1CC2CCC1C2 (stereo unspecified)	-4	45	-13	9	69*	1
COc1ccc(C(=O)N/C(=C\c2ccco2)C(=O)OCc2ccco2)cc1	4	0	-5	8	nt	0
O=C(Cn1c(=O)oc2ccccc21)c1ccccc1	-15	23	4	10	73*	-2
Cc1nn(-c2ccc(S(=O)(=O)O)cc2)c(O)c1N=Nc1ccc(-c2ccc(N=Nc3ccc4c(S(=O)(=O)O)cc(S(=O)(=O)O)c(N)c4c3O)c(O)c2)cc1O.[Cu].[Cu]	nt	21	nt	54*	nt	nt
CCOC(=O)C1=C(C)NC(=O)N[C@@H]1c1coc2cc(C)cc(C)c2c1=O	nt	8	nt	53*	nt	nt

Screening data (PubChem BioAssay)
